# Screening results (PubChem)
# Only some compounds are listed: those with a hit (about 4.8% of all), similar ones and a draw of the others.
# ssDAF-12 act: S. stercoralis DAF-12 nuclear receptor activators, primary screen, cell-based, luminescence, HEK293, GRIP1 co-expression, lit1-tk-luc. Nuclear hormone receptor DAF-12 (Strongyloides stercoralis). HEK293 ssDAF-12/GRIP1 lit1-tk-luc reporter; % of 3 µM dafachronic acid response. activation, % at 6.8 µM. actives 1% (n = 370,000). AID 652126, 2013;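 active = activation above the mean over all tested compounds plus 3 SD, cut at about 0.9% in these data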;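 also: 0% = DMSO-only wells and 100% = 3 µM delta7-dafachronic acid wells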
# DAX1 inh-1: DAX1 (NR0B1) inhibitors on StAR promoter, primary screen, cell-based, luminescence, SF-1 (NR5A1), full-length DAX-1; inhibition, % at 6.8 µM; actives 1.1% (n = 370,000); HEK293T StAR-luciferase reporter, SF-1/DAX-1 repression relief;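 active = inhibition above the mean over all tested compounds plus 3 SD, cut at about 3.6% in these data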;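 also: 0% = DAX-1 cells with DMSO and 100% = cells lacking DAX-1 with DMSO; higher inhibition means more luminescence from relief of DAX-1 repression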
# DAX1 inh-2: DAX1 (NR0B1) inhibitors, primary screen, cell-based, HEK293, Gal4-DAX1, luciferase luminescence; actives 0.99% (n = 340,000); Nuclear receptor subfamily 0 group B member 1 (Homo sapiens), P51843; HEK293 Gal4-DAX1 luciferase reporter; inhibition, % at 6.75 µM;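 active = inhibition above the mean over all tested compounds plus 3 SD, cut at about 4.2% in these data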;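 also: 0% = DAX1-transfected cells with DMSO and 100% = empty-vector control cells with DMSO; inhibition shows as a rise in luminescence from relieved DAX1 repression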
# Target sequence (P51843 207-470 limits assumed): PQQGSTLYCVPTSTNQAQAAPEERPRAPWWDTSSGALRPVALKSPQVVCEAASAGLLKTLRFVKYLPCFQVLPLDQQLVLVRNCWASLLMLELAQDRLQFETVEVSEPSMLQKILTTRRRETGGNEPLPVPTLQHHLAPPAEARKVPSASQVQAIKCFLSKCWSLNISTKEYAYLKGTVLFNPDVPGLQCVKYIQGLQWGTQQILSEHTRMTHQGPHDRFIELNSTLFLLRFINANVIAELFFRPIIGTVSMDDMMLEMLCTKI
# hcDAF-12 act: H. contortus DAF-12 nuclear receptor activators, primary screen, cell-based, luminescence, HEK293, lit1-tk-luc reporter. HEK293 hcDAF-12 lit1-tk-luc reporter; 0% DMSO, 100% Δ7-dafachronic acid. activation, % at 6.8 µM. actives 1.4% (n = 370,000);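 active = activation above the mean of all tested compounds plus 3 SD, cut at about 5.5% in these data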;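 also: 100% = response to 3 µM Δ7-dafachronic acid high control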
# hgDAF12 agonist: H. glycines DAF-12 receptor agonists, primary screen, cell-based, luminescence, HEK293, GAL4 fusion, UAS-luciferase; Nuclear hormone receptor DAF-12 (Heterodera glycines), GAL4 fusion; HEK293 GAL4-hgDAF12 UAS-luciferase reporter, agonist luminescence; normalized to butyrate control; activation, % at 6.8 µM; actives 1.8% (n = 370,000); AID 687014, 2013;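 active = activation above a cutoff set at the mean of all screened compounds plus 3 SD, cut at about 10% in these data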;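 also: 0% = DMSO wells and 100% = sodium butyrate wells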
# SMARCA2 act: SMARCA2 (BRM) function activators, primary screen, cell-based, luminescence, high throughput | MG213 cells, MMTV-luciferase reporter, dexamethasone, overnight | activation, % at 9.1 µM | actives 1% (n = 370,000); in the data active = activation above about 7.8%;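 also: 0% = vehicle wells and 100% = reference activator wells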
# LXR ag: LXR agonists, Gal4 luciferase reporter, confirmation, counter-screen for hcDAF-12 agonist project, cell-based, luminescence, HEK293, H. contortus campaign | 3,400 tested, under 10 active | activation, % at 6.8 µM | HEK293 Gal4-LXR tk-luc reporter, 24 h; normalized: DMSO 0%, positive control 100% | shares compounds with hcDAF-12 act;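 active = mean percent activation of the reporter above a cutoff set as the average over tested compounds plus their standard deviation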
# hcDAF12 ag: H. contortus DAF-12 receptor agonists, confirmation, cell-based, luminescence, HEK293, lit1-tk-luc, triplicate | shares compounds with hcDAF-12 act | HEK293 hcDAF-12 lit1-tk-luc reporter; % of Δ7-dafachronic acid response | activation, % at 6.8 µM | actives 61% (n = 3,400) | AID 743032, 2013;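 active = mean activation across triplicate tests above the threshold derived from the earlier primary screen, cut at about 5.5% in these data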;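 also: 0% = DMSO only wells and 100% = 3 µM Δ7-dafachronic acid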
# * marks the source's active call; other numbers are inactive results; . = no result shown.
SMILES,ssDAF-12 act,DAX1 inh-1,DAX1 inh-2,hcDAF-12 act,hgDAF12 agonist,SMARCA2 act,LXR ag,hcDAF12 ag
Cc1cc(C)n2nc(Nc3ccccc3)cc2n1,0,1,1,7.2*,2,0,0,11*
CCc1ccc(NC(=O)COc2coc(CN3CCN(c4ccccc4)CC3)cc2=O)cc1,-1,1,0,1,0,-3,.,.
COC(=O)c1ccc(COc2cc(O)c3c(c2)OC(C)(C)CC3=O)cc1,-1,0,1,-1,1,2,.,.
N=c1scc(-c2ccccc2)n1/N=C/c1ccco1,1.4*,2,0,6.8*,11*,5,1,4
Cc1ccc(OCc2cc(C(=O)N(C)CCc3ccccn3)no2)cc1C,0,2,0,7.3*,9,0,0,3
O=C1OCC(CO)(CO)N=C1NNc1ccccc1Cl,1,1,0,9.0*,1,2,0,2
O=C(COC(=O)C12CC3CC(CC(Cl)(C3)C1)C2)Nc1ccccc1,-1,0,0,0,-3,-1,.,.
COc1ccccc1C(=O)NC(=S)Nc1ccccc1N1CCCC1,0,-2,2,7.1*,-2,-3,0,7.6*
CCOC(=O)c1cnn(-c2ccccc2)c1-n1cccc1C(=O)C(=O)Nc1ccccc1C(F)(F)F,-1,0,0,-1,-1,-1,.,.
CSCC[C@H](NC(=O)OC(C)(C)C)C(=O)N1CCC(C(=O)N[C@@H](C)C(=O)NCc2ccc(F)cc2)CC1,-1,2,2,1,-1,-3,.,.
COc1cc2c(cc1OC)C(C(=O)O)C(c1ccc3c(c1)OCO3)N(C)C2=O (configuration not stated),-2,-1,.,0,0,2,.,.
CN(C)c1ccc(C(=O)OCC(=O)c2cccs2)cc1,1.1*,4.2*,1,8.4*,20*,5,1,4
O=C(O)[C@@H]1Cc2c([nH]c3ccccc23)C2CCC(=O)N21 (some centres not stated),1.6*,0,-1,7.6*,0,-2,0,0
COc1ccccc1C(=O)CC(=O)c1ccccc1,1.5*,1,2,6.7*,11*,4,1,11*
Cc1cc(C(=O)Nc2cccc([N+](=O)[O-])c2C)cs1,0,0,0,1,-2,0,.,.
c1ccc2c(c1)Nc1nccnc1S2,0,2,-1,7.7*,7,1,0,7.5*
Cc1ccc(C(=O)Nc2nc(=O)n(C(=O)CC(C)C)s2)cc1,-1,0,1,0,0,-2,.,.
COC(=O)[C@]12C[C@H](CC(=O)NCc3ccc(C)o3)C(=O)N(Cc3ccc(Cl)cc3Cl)C1=C[C@H](C(C)C)O[C@@H]2C1CC1,-1,-1,.,2,3,-3,.,.
O=C(NN=C(Cc1ccccc1)Cc1ccccc1)c1ccc(F)cc1,-1,1,-1,6.8*,9,5,0,1
CCn1c(SCC(=O)C(C)(C)C)nnc1-c1ccccc1OC,-1,-1,1,0,1,1,.,.
O=[N+]([O-])c1ccccc1/C=C/C=Nn1c(-c2ccc(F)cc2)n[nH]c1=S,0,0,.,6.6*,3,6,0,5
Cc1ccc(NC(=O)[C@@H]2CC(=O)O[C@@H]2c2ccccc2)c(C)c1,-2,-1,.,1,-1,-5,.,.
CC(=O)Nc1sc(N/N=C\c2cccc(Cl)c2)nc1-c1cccs1,-1,1,1,8.4*,5,2,0,7.8*
Cc1ccc(C(=O)N/N=C/c2cc(Br)ccc2O)cn1,-2,-2,-4,-2,-11,-2,.,.
COC(=O)[C@]12C[C@H](CC(=O)NCCCCc3ccccc3)C(=O)N(CCC3=CCCCC3)C1=C[C@H](C1CCCC1)O[C@@H]2C,-2,-1,.,-1,2,-4,.,.
SMILES,ssDAF-12 act,DAX1 inh-1,DAX1 inh-2,hcDAF-12 act,hgDAF12 agonist,SMARCA2 act,LXR ag,hcDAF12 ag
CCC(=O)NNc1nc2c(F)cccc2s1,0,0,4,7.0*,5,-1,0,4
CCOc1ccc(-n2c(SC/C=C/c3ccccc3)nnc2-c2ccco2)cc1,-2,-1,.,-2,4,-6,.,.
CCCCOC(=O)Nc1ccc(C(C)C)cc1,0,2,0,2,5,2,.,.
C=CC[C@]12C[C@@]3(O[C@H](c4ccc(C(F)(F)F)cc4)N=C3C[C@H](c3ccc(OC)cc3)[C@H]1C)N(Cc1ccncc1)C2=O,-1,0,.,-1,1,-2,.,.
CCCCSc1cnn(-c2ccccc2)c(=O)c1SCCCC,-2,-1,0,0,-1,-6,.,.
CCOC(=O)[C@]12CCCCC/C=C\1N(CCc1ccc(Cl)cc1)C(=O)[C@H]2CC(=O)N1CCCCC1,-2,-2,.,-2,-3,-4,.,.
C/C(=N\NC(=O)Cc1cccs1)c1ccco1,-1,0,.,0,2,-1,.,.
CCCCN1CCCOc2cc(Br)ccc2S1(=O)=O,0,0,.,0,-1,-1,.,.
Cn1c(=N)n(CC(=O)c2ccc(Br)s2)c2ccccc21,2.8*,3,4,14*,12*,5,2,16*
C=CCN1C=CC(=CC=C(C#N)C#N)C=C1,0,1,4.5*,8.5*,4,6,0,3
O=C(Cn1c(-c2cncs2)nc2ccccc21)N1CCCCC1,-1,0,.,0,-2,-6,.,.
